Each structure is given as a SMILES string. About 1,600 (0.73%) of roughly 220,000 compounds were called active.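 How the source made its calls: active means inhibition above about 70% (limit read from the data); inactive means the rest.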 Shown is part of a subset that was picked to be rich in actives.

We go through 100 compounds from PubChem BioAssay AID781 (Emory University Molecular Libraries Screening Center, 2007).

In this assay the target is 14-3-3 protein zeta/delta (Bos taurus) (UniProt P63103). Nature of the assay: inhibitors of 14-3-3 zeta/Bad binding, primary screen, biochemical, TR-FRET, bovine 14-3-3 zeta (AID 781).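 Further: 0% = full 14-3-3 plus peptide FRET controls and 100% = background without 14-3-3.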 Particulars: TR-FRET 14-3-3zeta/Dy647-pBad peptide displacement, 1 h; at 21.7 µM; hits give high values.
Sequence of 14-3-3 protein zeta/delta (Bos taurus) (P63103 whole entry, looked up): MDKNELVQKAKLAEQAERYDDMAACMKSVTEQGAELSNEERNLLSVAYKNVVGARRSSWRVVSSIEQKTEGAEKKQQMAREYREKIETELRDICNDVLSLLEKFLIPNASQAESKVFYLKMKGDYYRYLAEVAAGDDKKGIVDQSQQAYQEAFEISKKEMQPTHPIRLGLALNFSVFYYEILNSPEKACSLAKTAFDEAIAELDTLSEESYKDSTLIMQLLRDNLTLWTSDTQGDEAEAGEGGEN
One may read the inhibition as the relative decrease from the control value, in per cent. On to `Cc1nn(C)cc1N1C(=O)c2cccc3c(N)ccc(c23)C1=O`, for which the inhibition is -2.5% (inactive).

In the case of `COCCCNC(=S)NCCNc1nc2cc(C)c(C)cc2cc1C#N`, the inhibition was -7.08% (inactive).

Turning to `Fc1ccc(N2CCN(Cc3cnc(Oc4ccc(Br)cc4)s3)CC2)cc1`, the inhibition is -11.7% (inactive).

In the case of `COc1ccc(-n2nc(C(=O)Nc3cc(OC)c(OC)c(OC)c3)c3ccccc3c2=O)c(OC)c1`, the inhibition is 2.29% (inactive).

Take `CCOc1ccc(S(=O)(=O)NCC2CCCO2)cc1` (stereo not given): the inhibition was 90.7% (active).

For `S=C(Nc1ccc2c(c1)OCO2)N1CCCC1`, the inhibition was -2.2% (inactive).

In the case of `Cc1nc(SCC(=O)Nc2cc(C)on2)c2c3c(sc2n1)CCCC3`, the inhibition was -9.48% (inactive).

As to `Cc1ccc(C(C)NC(=O)Cn2nc(C)c([N+](=O)[O-])c2C)cc1` (stereo not given), the inhibition was 5.36% (inactive).

As for `Cc1cc(=O)[nH]c(=S)[nH]1`, the inhibition is 0.3% (inactive).

`N#Cc1ccc(C(=O)Nc2nc(-c3cccs3)c(C(=O)C(F)(F)F)s2)cc1`: the inhibition was 3.51% (inactive).

As for `Cn1nnnc1SCc1cc(=O)[nH]c2ccccc12`, the inhibition was 8.32% (inactive).

Turning to `CC(Sc1nc2c([nH]c3ccccc32)c(=O)n1C)c1ccccc1` (stereo not given), the inhibition is 98.1% (active).

Consider `Cc1c(C)c(C)c2[nH]c(=S)[nH]c2c1C`, for which the inhibition was -0.36% (inactive).

Regarding `O=C(Nc1ccc(Cl)cn1)c1cnn2cccnc12`, the inhibition was 81.6% (active).

Take `CN1CCN(Cc2c(O)ccc3c2oc(=O)c2ccccc23)CC1`: the inhibition is 0.82% (inactive).

Take `Cc1ccc(OCC(=O)Nc2ccc(S(=O)(=O)Nc3ccccn3)cc2)cc1`: the inhibition was -3.5% (inactive).

Consider `O=C(Nc1cccnc1)c1cc2cc(Br)ccc2oc1=O`, for which the inhibition is 82.5% (active).

As to `CC(C)CNC(=O)COC(=O)/C=C/c1ccccc1[N+](=O)[O-]`, the inhibition is -3.85% (inactive).

Turning to `CCN(CC)CC(=O)Nc1sc2c(c1C(=O)c1ccccc1C)CCC2`, the inhibition was -10.9% (inactive).

Turning to `COc1cc(/C=N/N=C(\N)c2nonc2N)cc(OC)c1OC`, the inhibition was -22.2% (inactive).

In the case of `COc1cccc(CNCCc2c[nH]c3ccccc23)c1OCc1ccccc1F`, the inhibition is 29.9% (inactive).

For the compound `Cc1nc2nc(SCC(=O)c3ccccc3)[nH]c2cc1Br`, the inhibition is -3% (inactive).

`CCOC(=O)C1CCN(C(=O)/C=C/c2cc(OC)c(OC)c(OC)c2)CC1`: the inhibition is -11.5% (inactive).

As for `COc1cc(NC(=O)c2cncc(-c3ccc(C#N)cc3)c2)cc(C(=O)Nc2cccc(C(F)(F)F)c2)c1`, the inhibition was 23% (inactive).

Regarding `COc1cc(NC(=S)NCCSc2ccc(C)cc2)cc(OC)c1`, the inhibition was -12.2% (inactive).

Take `C/C(N)=C(/C#N)C(=O)COC(=O)c1cc(-c2ccccc2)nc2ccc(Br)cc12`: the inhibition is -9.11% (inactive).

With `CCc1cc2c(NC3CCCC3)ncnc2s1`, the inhibition was 12.9% (inactive).

As for `O=C(CN1CCCCC1)Nc1ccccc1Cl`, the inhibition was -5.94% (inactive).

`COC(=O)CNC(=O)c1ccc2c(c1)S(=O)(=O)c1ccccc1C2=O`: the inhibition was 2.96% (inactive).

Take `Cn1c(-c2ccco2)nc2cc3ccccc3cc21`: the inhibition is 75.6% (active).

With `O=Cc1ccc(OCc2cn3ccccc3n2)cc1`, the inhibition was -3.57% (inactive).

For the compound `COCc1c(N)c(C)nc(Cl)c1C#N`, the inhibition was -17% (inactive).

Consider `Fc1ccccc1COc1ccccc1CNCc1ccncc1`, for which the inhibition was 75.9% (active).

On to `CC1CCC2(CC1)NC(=O)N(Cc1nnc(-c3cccs3)o1)C2=O` (stereo not given), for which the inhibition was 21.6% (inactive).

On to `COc1ccccc1N1CCN(Cc2ccc(OC)c3ccccc23)CC1`, for which the inhibition is 37.2% (inactive).

For `CCCN(CCC)S(=O)(=O)c1ccc(C(=O)N2CC3CCC(CC3)C2)cc1`, the inhibition is -3.48% (inactive).

As to `Cc1cccc(N2CCN(C(=O)/C=C/c3ccco3)CC2)c1C`, the inhibition was -4.76% (inactive).

For `Cc1ccc2nc3n(c(=O)c2c1)CCC3`, the inhibition is -3.59% (inactive).

As to `O=C(NCC(c1cccs1)N1CCOCC1)c1cc(-c2ccccn2)nc2ccccc12` (stereo not given), the inhibition is 1.32% (inactive).

With `CC(=O)Nc1ccc(OCC(=O)NCc2ccc(C)cc2)cc1`, the inhibition is -8.65% (inactive).

Regarding `Cc1ccc(OCC(=O)NC(C)c2ccccc2)c([N+](=O)[O-])n1` (stereo not given), the inhibition is 7.44% (inactive).

As for `COC(=O)c1sc(SC)c(S(=O)(=O)C(C)C)c1N/N=C(\C#N)S(=O)(=O)c1ccccn1`, the inhibition is -11.7% (inactive).

Take `CNC(=S)NNC(=O)c1ccc(N(C)C)cc1`: the inhibition was -0.72% (inactive).

Take `COc1ccc(CCn2nnnc2C(c2ccccc2)N2CCN(C)CC2)cc1OC` (stereo not given): the inhibition was 82.9% (active).

`CCOc1ccc(C(=O)N(Cc2ccc(N(C)C)cc2)C2CCS(=O)(=O)C2)cc1` (stereo not given): the inhibition was -6.02% (inactive).

On to `CCOc1ccc(N=C2NC(=O)S/C2=C\c2ccc(O)cc2)cc1`, for which the inhibition is 70.4% [fluorescence artefact?] (active).

With `Cc1csc(NC(=O)CN2CCCCCC2)n1`, the inhibition is 79.5% (active).

For the compound `Cc1nn(CC2CC2)c(=O)n1N(C)c1ncc(C(F)(F)F)cc1Cl`, the inhibition is -11.7% (inactive).

In the case of `COc1ccccc1CNCc1cccs1`, the inhibition is 0.7% (inactive).

For the compound `O=C(NNc1cc(Cl)cc(Cl)c1)c1c(F)cccc1Cl`, the inhibition was -1.3% (inactive).

`COc1ccc(-n2c(SCC(=O)Nc3sc4c(c3C#N)CCCC4)nnc2-c2ccc(O)cc2)cc1`: the inhibition is 87.9% (active).

Regarding `O=C(Nc1ccncc1)c1cc(-c2ccccn2)nc2ccc(Br)cc12`, the inhibition was 44.9% (inactive).

In the case of `COCc1cc(C)nc2sc3c(=O)n(-c4cccc5ccccc45)nnc3c12`, the inhibition was 5.95% (inactive).

For the compound `CCOC(=O)c1c(NC(=O)c2cccs2)sc(C)c1C`, the inhibition was 10.5% (inactive).

With `CC(C)OCCCNc1ncnc2c1[nH]c1ccc(F)cc12`, the inhibition was -11% (inactive).

Consider `CCOC(=O)N1CCN(C(=O)Cn2cnc3ccccc3c2=O)CC1`, for which the inhibition was -7.01% (inactive).

`NC1=NC(=O)S/C1=C\c1ccc(O)cc1`: the inhibition is -5.85% (inactive).

For `O=C(Nc1ccc([N+](=O)[O-])cc1)C1(c2ccccc2)CCOCC1`, the inhibition was -1.28% (inactive).

Turning to `COc1ccc(C)cc1S(=O)(=O)Nc1cccc(Cl)c1Cl`, the inhibition was -10% (inactive).

`COCCCNCC(=O)Nc1sc(C)c(C)c1C(=O)OC`: the inhibition was 78.7% (active).

With `Oc1c(Cl)cc(Cl)c(Cl)c1Cc1c(O)c(Cl)cc(Cl)c1Cl`, the inhibition is 82.8% (active).

Take `Cn1c(COc2ccc(Cl)cc2)nc2ccccc2c1=O`: the inhibition is 89.6% (active).

`CCCCN(C)C(=O)c1ccc2c(c1)N(CC)C(=O)c1ccccc1S2(=O)=O`: the inhibition was 75.6% (active).

`CCOC(=O)N1CCN(CC(=O)c2c(C)[nH]c3ccccc23)CC1`: the inhibition is -1.72% (inactive).

Consider `CCCCCC(=O)Nc1ccc(C(=O)N/N=C/c2ccc([N+](=O)[O-])cc2)cc1`, for which the inhibition is -13.5% (inactive).

Take `COc1cccc(OC)c1OCCN1CCN(C(=O)c2ccco2)CC1`: the inhibition was 24.8% (inactive).

Regarding `NC(N)=N/N=C/c1ccc(Cl)c([N+](=O)[O-])c1`, the inhibition is 22.1% (inactive).

As for `COc1ccc(OCc2ccc(-c3nc4ccccc4c(=O)n3N)o2)cc1`, the inhibition was -11.1% (inactive).

For the compound `N/C(=N\OC(=O)COc1ccc([N+](=O)[O-])cc1)c1ccc(Br)cc1`, the inhibition was 2.68% (inactive).

Regarding `Nc1nc(SCC(=O)N2CCN(S(=O)(=O)c3ccc(Cl)cc3)CC2)n[nH]1`, the inhibition was -16.8% (inactive).

Consider `O=[N+]([O-])c1cc(Cl)cc(/C=N/NC(=S)Nc2cc(S(=O)(=O)N3CCOCC3)ccc2Cl)c1O`, for which the inhibition was 50.2% (inactive).

As for `Cc1ccc(-c2nc(SCC(=O)Nc3ccccc3OC(F)F)c3c(C)c(C(=O)O)sc3n2)cc1`, the inhibition was 80.4% (active).

Take `O=C1CC(=O)Nc2cc(S(=O)(=O)N3CCN(c4cccc(C(F)(F)F)c4)CC3)ccc2N1`: the inhibition was 9.3% (inactive).

On to `Cc1cc(NC(=O)CSc2nc(C(C)C)nc3sc4c(c23)CCC(C)C4)no1` (stereo not given), for which the inhibition was 2.28% (inactive).

As for `Cc1ccc(N2C(=O)CC(N3CCSCC3)C2=O)c(C)c1` (stereo not given), the inhibition was 0.9% (inactive).

With `O=C(N/N=C/c1ccc(OCc2ccccc2)cc1)c1ccc(O)cc1`, the inhibition was -9.63% (inactive).

As to `O=C(CSc1ccsc1[N+](=O)[O-])N1CCCCC1`, the inhibition is -7.81% (inactive).

For the compound `Cc1ccc(S(=O)(=O)N(C)C)cc1NC(=O)c1n[nH]c(=O)c2ccccc12`, the inhibition is 1.22% (inactive).

`CCCCOc1ccc(N(CC(=O)NC(C)C)C(=O)CCC(=O)Nc2ccccn2)cc1`: the inhibition is -8.63% (inactive).

For the compound `Cc1ccc2cc(C#N)c(NCCNC(=S)NCCCN3CCOCC3)nc2c1`, the inhibition is -9.87% (inactive).

`CCCCn1c(=S)[nH]c2ccccc2c1=O`: the inhibition is 10.7% (inactive).

For `CN1CCN(C(CNS(=O)(=O)c2cccs2)c2cccnc2)CC1` (stereo not given), the inhibition was -2.11% (inactive).

Regarding `O=C(CN1CCN(C2CCCCC2)CC1)Nc1ccccc1N1CCCCC1`, the inhibition was 72.6% (active).

Turning to `CCOC(=O)C1CCN(S(=O)(=O)c2cc(F)ccc2OC)CC1`, the inhibition is -7.19% (inactive).

As to `CCN(c1ccccc1)S(=O)(=O)c1ccc2[nH]c(=O)[nH]c2c1`, the inhibition was -1.8% (inactive).

For `COc1ccc(C(=O)O/N=C(\N)Cc2ccc(Cl)cc2Cl)cc1OC`, the inhibition was -16.2% (inactive).

For the compound `N/C(=N\OC(=O)Cc1ccc([N+](=O)[O-])cc1)c1ccccn1`, the inhibition is -17.6% (inactive).

Turning to `CN(C)C(=O)c1coc2nc3ccccc3nc12`, the inhibition was 1.09% (inactive).

Turning to `O=C(N/N=C/c1ccccn1)c1cccnc1`, the inhibition is -10.3% (inactive).

In the case of `CN(C)CCNC(=O)Cc1ccc([N+](=O)[O-])cc1`, the inhibition is -6.79% (inactive).

As to `CCc1cc2c(N3CCN(c4nnc(CC)s4)CC3)ncnc2s1`, the inhibition is 76.6% (active).

On to `CCOC(=O)N1CCN(CC(=O)n2c(C)c(C)c3ccccc32)CC1`, for which the inhibition is 71.6% (active).

`CC(O)CN(Cc1ccc(Cl)cc1)CC(C)O` (stereo not given): the inhibition was 85.5% (active).

Regarding `CC(CN1CCOCC1)c1ccccc1` (stereo not given), the inhibition is 71.2% (active).

As for `CCOC(=O)c1cc2c(=O)n3ccccc3nc2n(CC(C)C)c1=NC(=O)c1c(-c2c(F)cccc2Cl)noc1C`, the inhibition was -8.06% (inactive).

For `S=C(NCCc1ccccc1)Nc1ccccc1`, the inhibition is -1.72% (inactive).

As for `CC1CCC2(CC1)NC(=O)N(CC(=O)c1cccn1C)C2=O` (stereo not given), the inhibition is 73.9% (active).

With `O=C(Nc1ccc(Cl)cn1)c1ccc2c(c1)OCCO2`, the inhibition was 7.42% (inactive).

As for `N#Cc1ccc(C(c2nnnn2CCc2ccccc2)N2CCCCCC2)cc1` (stereo not given), the inhibition was 4.83% (inactive).

As for `CC(C)Nc1nnc(SCC(=O)/C=C2\N(C)c3ccccc3C2(C)C)s1`, the inhibition was 0.42% (inactive).
